# Rows were chosen to be rich in hits. Some 17% of all compounds tested hit in one or more screens of this group.
# TDP1 cell noCPT: qHTS for Inhibitors of human tyrosyl-DNA phosphodiesterase 1 (TDP1): qHTS in cells in absence of CPT; DT40 Tdp1-/- hTDP1 cells, no CPT, ATP luminescence, 48 h; Potency, µM (doses to about 46.2 µM), actives largely listed as inhibitors; hit rate 15% among 420,000; further: nearly all actives have a fitted effect of over 55% in size
#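 A cellular qHTS used chicken DT40 cells lacking endogenous Tdp1 but carrying stably transfected human TDP1. Compounds were applied without camptothecin, and cell growth kinetics were judged by ATP-dependent luminescence after ≥48 hr.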
# TGFb inhibitor: inhibitors of TGF-b signaling; HepG2 CAGA-GFP TGF-b/SMAD3 reporter, GFP fluorescence, 18 h; TGF-beta stimulated, 500 pg/mL final; Potency, µM (titrated, usually from 46.1 µM), usual class: inhibitors; hit rate 1.2% among 410,000; further: nearly all actives have a fitted effect of over 65% in size
#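 First, reporter cells (HEPG2 CAGA-GFP) rested 2 h at 37 degrees C. Next, compounds were pinned in and TGF-beta added to 500 pg/mL final. After 18 h, GFP was imaged per cell and summed per well.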
# ATXN viability: reduces viability in counter-screen for ATXN expression inhibitors. hit rate 0.49% among 400,000. S2 cells (HEK-293 line with an ATXN2-luciferase reporter) viability, CellTiter-Fluor protease fluorescence, 24 h. Potency, µM (doses to about 56.7 µM), usual class: cytotoxic. AID 651635; further: nearly all actives have a fitted effect of over 40% in size
# TDP1 cell CPT: DT40-hTDP1 cell growth loss with CPT; Potency, µM (titrated, usually from 46.2 µM), most hits filed as inhibitors; hit rate 12% among 420,000; chicken DT40 Tdp1-/-;hTDP1 cells + 20 nM CPT, ATP luminescence, 48 h; further: nearly all actives have a fitted effect of over 55% in size
#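 Chicken DT40 Tdp1-/- cells complemented with human TDP1, 400 cells/well, exposed to compounds plus 20 nM camptothecin for at least 48 h at 37 C; viability read as ATP content by CellTiter-Glo luminescence.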
# ATXN2 expr inh: ATXN2 expression inhibition | HEK-293 ATXN2-luciferase reporter, luminescence, 24 h | Potency, µM (top dose mostly 57 µM), usual class: inhibitors | hit rate 0.72% among 360,000 | AID 1745845; further: nearly all actives have a fitted effect of over 55% in size
#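 ATXN2-luciferase reporter cells (luciferase flanked by upstream and downstream ATXN2 gene portions) were treated 24 h at 37 °C with compounds at up to 57 uM. SteadyGlo luminescence gave expression; GF-AFC fluorescence gave viability.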
# HepG2 tox: kills HepG2 cells in TGF-b inhibitor counter-screen; HepG2 CAGA-GFP viability, ATP luminescence, 18 h; Potency, µM (series often up to 46.1 µM), actives largely listed as cytotoxic; hit rate 0.76% among 410,000
#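 HepG2 CAGA-GFP cells (1000/well, DMEM with 1% FBS) received compound, then TGF-beta at 500 pg/mL final, and were incubated 18 hours at 37 degrees C. Viability was read by CellTiter-Glo luminescence. Media-only wells were set as complete cell-killing and DMSO as no toxicity.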
# Numbers stand for hits; – = inactive; ? = inconclusive; · = no result given. The call rests on the fitted dose curve; in most records, active means well fitted curve in the direction sought with a large enough effect; inconclusive means small, poorly fitted or top-dose-only effect, or another doubt; inactive means no such curve, though single readings can be large; an effect the other way counts as inactive or inconclusive.
SMILES,TDP1 cell noCPT,TGFb inhibitor,ATXN viability,TDP1 cell CPT,ATXN2 expr inh,HepG2 tox
CCOC(=O)CSc1n[nH]c(NS(=O)(=O)c2ccccc2C(F)(F)F)n1,–,–,–,–,–,–
c1ccc2c(c1)oc1c(NCCN3CCOCC3)ncnc12,–,–,–,–,–,–
Cc1ccc(NC(=O)c2cnc(SCC(=O)c3ccccc3)n(C)c2=O)cc1,16µM,–,–,–,–,–
C[C@H]1CN[C@@H](CCO)/C1=C\c1ccccc1,?,–,–,–,–,–
O=C(CSc1nc(-c2ccccc2)[nH]c1-c1ccccc1)Nc1ccc2c(c1)OCO2,15µM,11µM,?,21µM,20µM,–
CCc1nn(CCCC(=O)NCc2ccc(OC)c(OC)c2)c(=O)c2cc3occc3n12,?,·,·,?,·,–
COc1ccc(C(=O)/C=C/C(=O)N(Cc2ccc3c(c2)OCO3)C(C(=O)NC2CCCCC2)c2ccncc2)c(O)c1 (centres undefined),23µM,?,–,?,–,–
CCC(C(=O)NCCc1ccc(C)cc1)n1nc(C)c2c(C)n(-c3ccccc3)nc2c1=O (centres undefined),–,–,–,?,–,–
CC/C(=N\N=C1\SC(C)C(=O)N1Cc1ccco1)c1ccccc1 (centres undefined),?,–,–,?,–,–
Cc1ccc(S(=O)(=O)N2CCCC(c3nnc4n3-c3ccccc3SC4)C2)cc1 (centres undefined),15µM,–,–,?,–,–
c1cncc(CNc2ncn[nH]2)c1,–,–,–,–,–,–
Cc1ccc(Sc2ccc(N3CCC(C(=O)Nc4ccc(Cl)cc4)CC3)nn2)cc1,18µM,–,–,15µM,–,–
COc1cc(NC(=O)CCS(=O)(=O)c2ccc(Br)cc2)cc(OC)c1,?,–,–,–,–,–
COc1cc(CNc2ccc(N3CCCCC3)cc2)ccc1OCC(=O)NC(C)(C)C,23µM,?,–,?,–,–
Cc1ccc(C)c(CSc2nc3c([nH]c4ccccc43)c(=O)n2C)c1,3.26µM,–,·,6.51µM,·,–
CC(=O)C1CCC2C3CCC4=CC(=O)CCC4(C)C3(F)C(O)CC12C (centres undefined),23.1µM,–,–,23.1µM,–,–
CCc1nc2ccc(C(=O)Nc3ccc(OC)c(OC)c3)cn2c1N(CC)Cc1ccc(OC)c(OC)c1,?,–,–,?,–,–
COc1ccccc1NC(=O)CN1CCN(CC(=O)Nc2cc(NC(C)=O)ccc2OC)CC1,?,–,–,?,–,–
CC(=O)c1ccc(NC(=O)CSc2ccc(-c3sc(C)nc3C)nn2)cc1,?,–,–,13µM,–,–
CSc1ncc(CN2CCN(C3CCCC3)C(CCO)C2)cn1 (centres undefined),–,–,–,–,·,–
CCOc1ccc(C(=O)N(c2ccccn2)C2CCCCC2)cc1,–,–,–,?,–,–
O=C(COc1ccccc1Cl)Nc1ccc2nc(SCC(=O)N3CCOCC3)sc2c1,4.11µM,–,·,?,·,–
O=C(NCCc1ccccc1)C1CCC(Cn2c(=O)c3ccccc3n(Cc3cccc(F)c3)c2=O)CC1 (centres undefined),?,–,–,?,–,–
COc1ccc(-c2ccc(CN3C(C)C(=O)N(Cc4cn(CCC5OCCO5)nn4)CCS3(=O)=O)cc2)cc1OC (centres undefined),12µM,–,?,18µM,–,–
CCCCc1ccc(NC(=O)N[C@@H](C)C(=O)O)cc1,5.2µM,–,–,4.6µM,–,–
COc1ccc(/C=C/C(=O)OCC(=O)Nc2cc(C(F)(F)F)ccc2Cl)cc1,12µM,–,–,?,·,–
O=C1CCCN1CCCN1CC(C(=O)N(CCO)Cc2ccccc2)CCC1=O (centres undefined),–,–,–,–,–,–
Cc1ccc(S(=O)(=O)N2CCN(C(C)C(=O)Nc3ccccc3-c3ccccc3)CC2)cc1 (centres undefined),16.4µM,–,–,?,–,–
